Consider 95 molecules from PubChem BioAssay AID2314 (National Center for Advancing Translational Sciences (NCATS), 2010).

The campaign covered roughly 300,000 compounds. About 37,000 (12%) were called active. Shown is part of a subset that was picked to be rich in actives. Values without a mark were called inactive. Cut-off read from the data, not from the text of the source: active = max response mostly above about 13% (no sharp cut-off); inactive = mostly below about 14%.

The nature of the experiment: Cycloheximide Counterscreen for Small Molecule Inhibitors of Shiga Toxin. Note: read at 38.3 µM for the half of the compounds with a filed dose; 0% is about no effect. The conditions noted are these: cell reporter, cycloheximide protein synthesis inhibition counterscreen; active compounds read high. Background: The purpose of a counterscreen is to sort out artefacts and off-target activity.
With `Cc1nnc(NC(=O)Nc2ccc(Cl)c(Cl)c2)s1`, the max response is -2.3%.
As for `COc1ccc(Cc2cc(-c3ccc(F)cc3)n[nH]c2=O)cc1`, the max response was 16.2% (active).
Turning to `COc1ccc(CN2CCN(C(=O)CCC(=O)Nc3nnc(C(C)C)s3)CC2)cc1F`, the max response is -9.15%.
For the molecule `O=[N+]([O-])c1cc(C(F)(F)F)ccc1NN=C1CCCC1`, the max response was -3.4%.
For `CCNc1nc(Oc2ccc(C(=O)OC)cc2)nc(N2CCOCC2)n1`, the max response is -3.34%.
Then `O=C(CSc1nc2ccccc2s1)Nc1ccc(C(=O)O)cc1`, with -4.27%.
Then `COc1cc(/C=C2/C(=O)NN(c3cccc(Cl)c3)C2=O)cc(Br)c1O`, with 0.32%; and `O=C(NCCN1CCCC(O)C1)c1cc(COc2c(F)cccc2F)on1` (stereo not given), with 9.93%.
Turning to `COc1ccc(C(C)NC(=O)C2CCCC2)cc1` (stereo not given), the max response was -0.457%.
With `CC(C)(C)c1ccc(/C=C/C(=O)Nc2ncccn2)cc1` the figure was 65.3% (active); with `O=C(N/N=C/c1cccc(OC(=O)c2ccc([N+](=O)[O-])cc2)c1)c1cccnc1`, -7.61%; with `CN(CC(=O)NC1CCCCC1)S(=O)(=O)c1ccc(Br)s1`, 6.95%.
With `Cc1ccc(C)c(N2CCN(C(=O)CCCCCn3c(=S)[nH]c4ccc(N5CCOCC5)cc4c3=O)CC2)c1` the figure was 9.94%; with `CCCCCn1c(=O)c(C(=O)Nc2c(C)n(C)n(-c3ccccc3)c2=O)c(O)c2ccccc21`, -1.67%; with `CCC(=O)Nc1ccc2nn(-c3ccc(F)cc3)nc2c1`, 48.7% (active).
Then `CCCCc1nc(SCC(=O)Nc2nnc(C(C)C)s2)n[nH]1`, with 26.4%.
For `CC(C)n1c(=S)[nH]c2cc(C(F)(F)F)ccc21`, the max response is 12.9%.
Then `O=C(Nc1ccn(Cc2ccccc2F)n1)c1ccc(COc2ccc(Cl)cc2Cl)o1`, with 15.1% (active); and `COc1ccc(NC(=S)N2CCC(NC(=O)c3cccc(F)c3)CC2)cc1`, with -5.6%.
With `COC(=O)C1CCN(C(=O)c2ccc3oc(Cc4ccc(Cl)cc4)nc3c2)CC1` the figure was -2.56%; with `O=C(COc1cccc(Cl)c1)NCc1ccccc1`, 7.99%.
With `CNC[C@H](CC1CCCCC1)NC[C@H](NCCC1CCCC1)[C@H](C)O` the figure was -3.05%; with `COc1ccc(-c2cc(C3CCN(c4ncccc4[N+](=O)[O-])CC3)[nH]n2)cc1`, -2.37%.
In the case of `CC(C)=C1SC(N2CCN(c3cccc(C)c3)CC2)=NC1=O`, the max response was -1.33%.
With `CCOC(=O)C1CCN(S(=O)(=O)c2ccc3c(c2)N(C)C(=O)CC(=O)N3C)CC1` the figure was -2.95%.
With `CCOc1ccc(C(=O)Nc2cccc(SC)c2)cc1` the figure was 43.4% (active).
With `O=C(O)/C=C/c1cn(Cc2ccccc2)nc1-c1cccs1` the figure was 0.958%; with `Cc1nc2ccccc2cc1C(=O)N/N=C/c1ccc([N+](=O)[O-])cc1`, -1.28%; with `O=C(N/N=C\c1cccnc1)c1cc(-c2ccccc2)nc2c(Cl)cccc12`, -2.05%.
For `Nc1c(C(=O)NCc2ccccc2)sc2nc3c(cc12)C(=O)CCC3`, the max response is 8.86%.
With `CSCCC(NC(=O)c1ccc(Cl)cc1Cl)C(=O)NNC(=O)c1csc(N2CCOCC2)n1` (stereo not given) the figure was 0.959%.
As to `O=C(N/N=C/c1ccccc1O)C1CCCC1`, the max response was 28% (active).
For `O=C(COC(=O)c1ccc(N2CCCC2=O)cc1)c1ccc(OC(F)F)cc1`, the max response is 2.45%.
Then `CC(C)=CCCC1(C)C=Cc2c(ccc3c2[nH]c2cc(O)c(C)cc23)O1` (stereo not given), with 14% (active); and `CC(C)(O)C#Cc1ccc(CN2CCC(CO)(CCc3ccccc3)CC2)cc1`, with -2.91%; and `COc1cccc(-c2nn(-c3ccccc3)cc2/C=C(\C#N)C(=O)NCCCn2ccnc2)c1`, with 10.5%.
For `O=C(NCc1ccc2c(c1)OCO2)C12CC3CC(CC(C3)C1)C2`, the max response was -3.3%.
With `Cc1ccc(-n2c(SCC(=O)Nc3ccc4c(c3)OCO4)nnc2-c2ccccn2)cc1` the figure was -4.03%; with `COc1ccc(CCn2c(-c3ccco3)nc3nc4ccccc4nc32)cc1OC`, 7.86%; with `CN(C(=O)COc1ccccc1)c1nnc(-c2ccncc2)s1`, -3.07%.
Then `COc1ccc(-c2cc(C(=O)NCCCn3ccnc3)no2)cc1`, with 19.9% (active).
With `CC(=O)N1c2ccc(S(=O)(=O)N3CCC(C(=O)NCc4ccc(F)cc4)CC3)cc2CC1C` (stereo not given) the figure was -3.6%; with `COc1cccc(COc2ccc(N(C)S(=O)(=O)c3ccccc3)cc2)c1`, -0.489%; with `Cc1cc(=O)[nH]c(SCc2cccc(F)c2)n1`, 0.752%.
Regarding `CC(=O)NC(=S)Nc1ccc(NC(=O)c2cccnc2)cc1`, the max response was 1.22%.
Take `COc1cccc(C(=O)Nc2nnc(S(=O)(=O)N(C)c3ccccc3)s2)c1`: the max response was -2.81%.
With `Cc1ccc(NC(=O)CN2CCc3ccccc3C2)cc1C` the figure was 18%.
With `Cc1ccc(CCCOC(=O)C[N+]2(C)CCCC2)cc1` the figure was -2.71%; with `CN1CC(c2ccccc2)C2(COc3ccccc3C2=O)C12C(=O)Nc1ccccc12` (stereo not given), -3.96%; with `Cc1nc2ccccc2cc1OCc1ccc(F)cc1`, 37.2% (active).
`CCc1ccc(C(CNc2nc(C(F)(F)F)nc3ccccc23)N(C)C)cc1` (stereo not given): the max response was -6.3%.
Then `Cc1ccc(F)c(NC(=O)CCc2ccccc2)c1`, with 33% (active); and `CCN(CC)S(=O)(=O)c1ccc(N2CCCC2)c(NS(=O)(=O)c2cccs2)c1`, with -6.15%.
With `O=C(COc1ccc(Cl)cc1)Nc1ccc2oc(=O)ccc2c1` the figure was -3.63%.
`O=C(Nc1cccn(Cc2ccccc2Cl)c1=O)NC1CCCCC1`: the max response is 10.8% (active).
As for `Cc1ccccc1/C=C\c1nc(O)c([N+](=O)[O-])c(=O)[nH]1`, the max response is -5.68%.
Then `CS(=O)(=O)c1sc2nc(-c3ccccc3)cc(-c3ccccc3)c2c1N`, with -3.03%.
With `O=C1N/C(=C/c2cccn2-c2ccccc2)C(=O)N1c1cccc(Cl)c1` the figure was 34.8% (active); with `CCCc1c(C(=O)O)cnn1-c1ccc(Cl)cc1`, -0.801%; with `CCN(C(=O)COc1cccnc1[N+](=O)[O-])C1CCS(=O)(=O)C1` (stereo not given), -3%.
Then `CCn1c(SCC(=O)NNC(=O)c2ccc(OC)cc2)nnc1C(C)C`, with -1.89%; and `CCN(CC)C(=O)CSc1nnc(-c2ccc(S(=O)(=O)NCc3ccccc3Cl)cc2)o1`, with -0.581%; and `CC(=O)c1cccc(NC(=O)C2COc3ccccc3O2)c1` (stereo not given), with 23.2% (active).
In the case of `COc1ccc(NC(=O)C2C3CCC(O3)C2C(=O)O)cc1OC` (stereo not given), the max response is -2.93%.
Then `Cc1ccc(-c2cc(C(=O)N3CCC4(CC3)OCCO4)no2)cc1`, with 24.4% (active); and `CCC(C(=O)NC1CCCC1)N(C(=O)Cn1nnc(-c2ccc(C)o2)n1)c1ccc(OC)c(OC)c1` (stereo not given), with -5.67%; and `Cc1nn(-c2ccccc2)c(=O)c2noc(C)c12`, with -1.05%.
With `CC(=O)Nc1ccc(NC(=O)CSc2nnnn2-c2ccccc2F)cc1` the figure was 9.54%; with `COCCCC1CCN(C(=O)C2CCC(=O)N(C3CCCCCC3)C2)CC1` (stereo not given), -2.1%; with `CC(C)c1cc(C(=O)N/N=C/C(Br)=C/c2ccccc2)n[nH]1`, 14.6% (active).
With `O=C1/C(=C/c2ccc3c(c2)OCO3)Oc2cc(OCC(=O)N3CC(O)C[C@H]3C(=O)O)ccc21` (stereo not given in full) the figure was 0.739%; with `CCOC(=O)c1ccccc1NC(=O)CC1Nc2ccccc2NC1=O` (stereo not given), -6.08%.
As to `CCCCn1nc(C(=O)OCC(=O)Nc2sccc2C(N)=O)c2ccccc2c1=O`, the max response is 11.3%.
Then `CN(C)c1ccc(C(CC(=O)O)C(=O)O)cc1` (stereo not given), with 38.6% (active).
Then `Cc1ccc(CNC(=O)c2c(-c3ccccc3)noc2C)cc1`, with -2.32%; and `O=C(O)c1ccccc1NC(=O)c1ccccc1-c1ccccc1C(=O)O`, with 1.58%; and `N#Cc1ccc(C(=O)Nc2cccc3cccnc23)c(F)c1`, with -0.854%.
Take `CCOc1ccccc1NC(=S)N1CCN(c2cccc(C)c2C)CC1`: the max response is -1.77%.
With `COCCNC(=O)c1ccc(N2CCC3(CC2)OCCO3)c([N+](=O)[O-])c1` the figure was -2.09%; with `COCCCNC(=S)NC(=O)c1ccc([N+](=O)[O-])cc1`, 27.5% (active).
With `NS(=O)(=O)c1ccc(NC(=O)COC(=O)c2cc3ccccc3oc2=O)cc1` the figure was 10.3% (active); with `Cn1c(Nc2ccccc2)cc(=O)n(C)c1=O`, -4.74%.
With `O=C(N/N=C/c1coc2ccccc2c1=O)c1cc2ccccc2o1` the figure was 13.8%; with `Cc1ccc(OCCCn2c(=O)oc3ccccc32)cc1`, 33.3% (active); with `Cc1cccc(C(=O)NCCCN2CCCC2=O)c1`, -1.36%.
Take `CCCCN(CC(=O)NC(C)(C)C)C(=O)C(=O)Nc1ccc2c(c1)OCCO2`: the max response is 5.6%.
In the case of `Cc1sc2ncn(CC(=O)NCCN(C)C)c(=O)c2c1S(=O)(=O)N1CCC(C)CC1`, the max response was 7.86%.
With `CC(NC(=O)COC(=O)C1CCN(S(=O)(=O)c2ccccc2C(F)(F)F)CC1)c1ccccc1` (stereo not given) the figure was -0.765%; with `COc1cccc2[nH]c(C(=O)NCCc3ccccc3)cc12`, 42.7% (active).
As to `Cc1ccc(S(=O)(=O)Nc2nc(N)n(-c3ccccc3)n2)cc1`, the max response is -2.82%.
Then `COCCCNc1nc2c(-c3cccc(C)c3)nnn2c2ccc(Cl)cc12`, with 11.5% (active); and `COc1ccc2c(c1)c(C(=O)N/N=C/c1cccs1)c(C)n2C`, with -3.51%; and `CCOc1ncccc1C(=O)OCc1cn2cc(Cl)ccc2n1`, with 9.62%.
Then `CCCn1nc(NS(=O)(=O)c2ccc(F)cc2)c2cc3ccccc3nc21`, with -11.4%; and `Cc1ccccc1OCCC(=O)OCC(=O)NC(C)c1ccccc1` (stereo not given), with 1.95%.
